The list is not random: actives were taken first. Their share in the collection is about 3.4%.
Wnt act: Wnt/beta-catenin pathway activators, primary screen, cell-based, plate reader, single point | activation, % at 9.35 µM | Wnt/beta-catenin reporter cell assay, activator | hit rate 1.2% among 300,000 | AID 743398, 2014; in the data active = activation above about 30%, passing the limit was not always enough; inconclusive = no clear call, values can overlap the other calls
MITF act: activators of MITF-driven TRPM1 promoter reporter, primary screen, cell-based, SK-MEL-5, luciferase, single point. SK-MEL-5 TRPM1-promoter luciferase, 24 h; % of positive control, neutral wells = 0. activation, % at 12.5 µM. hit rate 0.75% among 300,000. AID 588334, 2011;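 active = mean activation of at least 80% with every replicate also reaching 80%; inconclusive = mean reaches 80% but some replicate falls short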
Env fusion inh: inhibitors of HIV-1 Env-driven cell-cell fusion, primary screen, HeLa-JRFL effector, CEM21 target cells, luciferase; inhibition, % at 12.3 µM; hit rate 1.1% among 360,000; AID 651610, 2012;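 active = mean replicate inhibition score of at least 50 and every replicate individually at or above 50; inconclusive = only one of the two criteria met; inactive = mean below 50 and not all replicates reaching 50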
miR-122 sensor: miR-122 Renilla sensor signal increase in Huh7, primary screen, miR-122 inhibitor project, cell-based, single point, plate reader | Huh7 miR-122 Renilla luciferase sensor, 48 h; neutral wells = 0, positive control = 100 | activation (reporter increase), % at 12.5 µM | hit rate 0.3% among 340,000;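 active = mean replicate activation score at least 90 and every replicate individually at or above 90; inconclusive = only one of the two criteria met; inactive = neither criterion met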;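 note: higher luciferase means less miR-122 activity so hits act as miR-122 inhibitors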
esBAF inh: Bmi1 luciferase reporter increase in mESCs, primary screen, esBAF inhibitor project, mouse ES cells, Bmi1 luciferase knock-in, single point; 24 h; 100% = twice the neutral-well signal; reporter increase, % at 12.5 µM; hit rate 2% among 350,000; AID 602393, 2012; in the data active = activation above about 40%; inconclusive = no clear call, values can overlap the other calls;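 note: a rise in the Bmi1 reporter signal indicates esBAF inhibition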
Numbers stand for hits; – = inactive; ? = inconclusive; · = no result shown; [ ] = another dose, or the depositor's remark.

SMILES | Wnt act | MITF act | Env fusion inh | miR-122 sensor | esBAF inh
Cc1ccc2nc(Cl)c(/C=N/Nc3ccc(C(=O)O)cc3)cc2c1 | 42.8 | – | – | – | –
COc1cc(C2C3=C(COC3=O)Oc3cc4c(cc32)OCO4)ccc1OC(C)=O (centres undefined) | – | · | – | – | ·
COc1ccc(/C(C)=N/NC(=O)c2ccccc2OCc2ccccc2)c(OC)c1 | · | – | – | – | 50
COCC(=O)Nc1ccccc1C(=O)Nc1ccc(OC)cc1 | 35.5 | – | – | – | –
C[C@@H]1CCCCO[C@@H](CN(C)Cc2ccc(C(F)(F)F)cc2)[C@@H](C)CN([C@H](C)CO)C(=O)c2cc(NC(=O)Nc3ccc(F)cc3)ccc2O1 | · | · | – | – | –
C[C@@H]1CN([C@H](C)CO)C(=O)c2cc(NS(C)(=O)=O)ccc2O[C@@H](C)CCCCO[C@H]1CN(C)Cc1ccc(C(=O)O)cc1 | · | · | – | – | –
Cc1ccc(-n2c(C)c([N+](=O)[O-])c3ccc(O)c(CN(C)C)c32)cc1 | – | · | 62 | – | –
CCCn1c(C2CCCN2c2nc(C)cs2)nc2cc(Cl)c(Cl)cc21 (centres undefined) | – | – | 69.7 | · | –
COc1cc(OC)cc(C(=O)O/N=C(\N)c2ccccn2)c1 | 52.4 | · | – | – | ·
Cc1cc(OCc2cc(C(=O)N3CCC(Oc4cccnc4)CC3)no2)cc(C)c1Cl | – | – | 67 | – | –
Cc1cc(C(=O)N(C)C2CCCCC2)no1 | – | – | – | – | –
CCN(CC(O)CON=C1c2ccccc2-c2ccccc21)S(=O)(=O)c1ccc(C)cc1 (centres undefined) | – | – | 79 | – | ·
C/C=C/c1cnc2c(c1)C(=O)N([C@H](C)CO)C[C@H](C)[C@@H](CN(C)C(=O)C1CC1)O2 | · | · | – | – | –
C=CC(=O)N1C/C(=C/c2ccc(F)cc2)C(=O)/C(=C\c2ccc(F)cc2)C1 | – | – | 111.1 | – | –
Cc1noc(C)c1S(=O)(=O)N(C)C[C@H]1OCCCC[C@@H](C)Oc2ccc(NS(=O)(=O)c3cccs3)cc2C(=O)N([C@@H](C)CO)C[C@@H]1C | · | · | – | – | –
CC(=Nc1ccc(C)cc1C)c1sc2ccccc2c1O | – | – | – | · | ·
COC(=O)C[C@H]1CC[C@H]2[C@@H](COC[C@@H](O)CN2S(=O)(=O)c2ccc(F)cc2)O1 | · | · | – | – | –
C[C@@H]1CN([C@H](C)CO)C(=O)c2cc(NC(=O)c3ccccc3)ccc2O[C@@H](C)CCCCO[C@H]1CN(C)Cc1ccc(C(F)(F)F)cc1 | · | · | 68.6[16.7 µM] | – | –
Cc1cc(C)cc(NC2=NC3(CCCCC3)N=C(N)N2)c1 | – | – | · | 108.7 | –
Cc1csc(NC(=O)c2cc(C)on2)n1 | 39.9 | – | – | – | –
Fc1cccc(Nc2ncnc3c2cnn3-c2ccccc2)c1 | – | – | – | – | 56.7
COc1ccc(S(=O)(=O)N(C)C[C@@H]2OCCCC[C@@H](C)Oc3ccc(NC(=O)c4ccccc4)cc3C(=O)N([C@H](C)CO)C[C@H]2C)cc1 | · | · | – | – | –
O=C(CSc1nnc(-c2cccnc2)o1)Nc1ccc(F)cc1 | – | · | – | – | –
Cc1sc(NC(=O)Nc2ccccc2)c(C(N)=O)c1C | 33.0 | – | – | – | ?
COC(=O)C1=C(C)N(Cc2ccc(Cl)cc2)C(=S)NC1c1ccc(Br)cc1 (centres undefined) | – | · | 55.7 | · | ·
SMILES | Wnt act | MITF act | Env fusion inh | miR-122 sensor | esBAF inh
O=C(c1ccccc1)c1cc2ccccc2o1 | – | 108 | · | – | 49
Cc1cccc(CC(C)NC(=O)c2cc(COc3ccc(C)c(C)c3)on2)n1 (centres undefined) | – | – | – | – | ·
Cc1noc(C)c1S(=O)(=O)Nc1cccc2c1O[C@H](CN(C)Cc1ccc(C(=O)Nc3ccccc3N)cc1)[C@H](C)CN([C@@H](C)CO)C2=O | · | · | · | – | –
O=C(NC(=O)c1csnn1)Nc1ccccc1Cl | – | – | – | – | 50
Cc1cc(C(=O)CSc2ccc(F)cc2)cc(C)c1OC(=S)N(C)C | – | – | · | – | –
Cc1ccc(Cl)cc1N1CCN(C(=O)C2CCN(c3nnc(-n4cccc4)s3)CC2)CC1 | – | – | 56 | – | –
O=C(NCC1CC1)[C@@H]1[C@@H](CO)[C@@H]2Cn3c(ccc(-c4ccccc4F)c3=O)[C@H]1N2Cc1ccncc1 | · | · | · | – | –
O=C(Nc1nc2c(s1)CCCC2)c1ccc(S(=O)(=O)N2CCCc3ccccc32)cc1 | · | – | 64.0 | – | ·
CN(C[C@@H](CC1CCCCC1)N(C[C@H](Cc1ccccc1)N(CCc1ccccc1)N=O)N=O)N=O | – | · | 83.6 | · | –
C[C@H](CO)N1C[C@H](C)[C@H](CN(C)CC2CCCCC2)OCCCC[C@H](C)Oc2ccc(NC(=O)Nc3ccc(F)cc3)cc2C1=O | · | · | – | – | –
O=C(Nc1ccc(Cl)cn1)c1cccc(F)c1 | · | – | · | – | –
Cc1ccc(N2CN=C(c3ccccc3)NC2=S)cc1 | · | – | – | – | 56.9
CN(C)c1ccc(C=Cc2ccnc3ccccc23)cc1N | 39 | · | – | – | –
CCOC(=O)CC(=O)COc1nc2cc3c(nc2o1)CCCC3 | – | · | – | – | 59.3
N#C/C(=C/c1ccc(N2CCCCCC2)o1)c1cccc(F)c1 | · | 85.6 | – | – | –
C/C(=C\c1ccc(N)cc1)c1nc2ccccc2[nH]1 | – | ? | – | – | 64
COCCOC(=O)N1C(=O)[C@@]2(c3ccccc31)[C@H](C(=O)N1CCN(c3ncccn3)CC1)[C@H]1C(=O)O[C@H](c3ccccc3)[C@H](c3ccccc3)N1[C@@H]2c1ccccc1OCCO | · | · | – | · | ·
CCCCOc1ccc(S(=O)(=O)Nc2cccnc2)cc1 | · | – | 69 | – | –
CCc1ccc(OCC(=O)NNC(=S)NC(=O)C2CCCCC2)c(Br)c1 | – | – | – | – | ·
O=C(CNC(=O)c1cccs1)N/N=C/c1ccccc1[N+](=O)[O-] | – | – | – | – | 60
C=CCNC(=O)[C@@H]1[C@H]2C(=O)O[C@H](c3ccccc3)[C@H](c3ccccc3)N2[C@H](c2ccc(O)cc2)[C@@]12C(=O)N(C(=O)OCCOC)c1ccc(C#Cc3ccc(OC)cc3)cc12 | · | · | – | · | ·
C[C@@H]1CN([C@H](C)CO)C(=O)Cc2cc(NC(=O)Nc3ccc(F)cc3)ccc2O[C@@H]1CN(C)S(=O)(=O)c1ccccc1 | · | · | – | – | –
CNC[C@@H]1Oc2ccc(N)cc2C(=O)N([C@H](C)CO)C[C@H]1C | · | · | – | – | –
C[C@@H]1CN([C@H](C)CO)C(=O)c2cc(/C=C/c3ccccc3)cnc2O[C@H]1CN(C)Cc1cccnc1 | · | · | – | – | –
COCC#Cc1ccc([C@H]2[C@@H](CO)N3CCCCN(C(=O)Nc4cc(F)ccc4F)C[C@@H]23)cc1 | · | · | · | – | –
SMILES | Wnt act | MITF act | Env fusion inh | miR-122 sensor | esBAF inh
Cc1cc(C)cc(N=Cc2c(O)c3ccccc3oc2=O)c1 | – | – | – | · | ·
Cc1ccc(C(=O)Nc2ccc(CC(=O)O)cc2)o1 | · | – | – | – | –
COc1ccccc1Oc1ccc(N/C=C/C(=O)c2ccco2)cc1 | – | – | – | – | 86.8
Cc1nn(-c2ccc(N3CCCCC3)nn2)c(C)c1CCC(=O)Nc1cc(F)ccc1F | – | – | – | – | 63
CN1CCc2c(sc3nc(SCC(=O)NCc4ccco4)n(-c4ccccc4)c(=O)c23)C1 | – | – | – | – | 70
C[C@@H]1CN([C@@H](C)CO)C(=O)c2cc(NS(=O)(=O)c3ccc(Cl)cc3)ccc2O[C@@H](C)CCCCO[C@H]1CN(C)Cc1ccc(C(F)(F)F)cc1 | · | · | – | – | –
CN1c2ccc(-c3ccccc3)cc2[C@@H]2[C@@H](CCN2C(=O)c2ccc3c(c2)OCO3)[C@@H]1CO | · | · | · | – | –
CC(=O)Nc1ccc2nc(-c3cccn3C)[nH]c2c1 | – | · | – | – | 51.2

Source: PubChem (Broad Institute)
